# PrPC surface inh = inhibitors of human cell surface prion protein PrPC, primary screen, cell-based, TR-FRET; TR-FRET read-out; inhibition, % at 13.8 µM; 0.43% of 370,000 active; AID 720596, 2013; in the data active = inhibition above about 24%; note: 0% = median of the test wells and 100% = reference compound wells
# PrP UTR inh = inhibition of PrP 5' UTR reporter expression; cell-based PrP 5' UTR mRNA reporter, plate reader; inhibition, % (test concentration not listed); 0.35% of 340,000 active; in the data active = inhibition above about 52%; note: 0 = median of the neutral control wells
# Sa RN4220 lethal = growth inhibition of S. aureus RN4220, primary screen, OD600. 0.33% of 330,000 active. 16 h. AID 1259311, 2017. inhibition, % (concentration not given with the values); in the data active = inhibition above about 85%;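 note: plate controls were untreated cells for no effect and reference antibiotic for full effect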
# Sa ugtP lethal = growth inhibition of ugtP-null S. aureus, primary screen, RN4220 ugtP deletion, OD600; 16 h; growth inhibition, % (concentration not given with the values); 0.54% of 330,000 active; AID 1259309, 2017; in the data active = growth inhibition above about 68%;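 note: plate controls were untreated wells for no effect and antibiotic for full effect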
# CCHF vOTU inh = CCHFV vOTU protease inhibitors, primary screen, biochemical, Pep-AMC substrate, fluorescence. Crimean-Congo hemorrhagic fever virus L polyprotein viral ovarian tumor (vOTU) protease …. inhibition, % at 11.5 µM. 0.55% of 370,000 active; in the data active = inhibition above about 30%; note: 0% = vehicle wells with enzyme and 100% = no enzyme wells
# PfHsp40 yeast = rescue of yeast from PfHsp40 toxicity, primary screen, S. cerevisiae, ATP luminescence; AID 504582, 2011; growth rescue, % at 12.5 µM; S. cerevisiae expressing PfHsp40, growth rescue; 0.68% of 340,000 active; in the data active = growth rescue above about 28%, passing the limit was not always enough;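 note: yeast W303a lacking pdr1 and pdr3 grown in galactose medium; growth measured after three days at 30 °C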
# An asterisk follows results filed as active; ? = inconclusive; / = no result given; ! = not active in a repeat. Only some compounds are listed: those with a hit (about 2.1% of all), similar ones and a draw of the others.
SMILES,PrPC surface inh,PrP UTR inh,Sa RN4220 lethal,Sa ugtP lethal,CCHF vOTU inh,PfHsp40 yeast
COc1ccc(CN(C)C(=O)c2ccc(NS(=O)(=O)c3ccc(F)cc3)cc2)c(OC)c1,-4.2,-12.6,-0.5,90.1*,19.8,2.3
CC(C)CC1NC(=O)C(Cc2ccc(O)cc2)NC(=O)c2cc([N+](=O)[O-])cc(I)c2NCCCC(C(N)=O)NC1=O (stereo unspecified),/,/,2.3,-1.8,/,/
Cc1ccc(N=Nc2ccc(O)cc2)c(Br)c1,3.3,-38.5,6.3,79.5,7.8,200.8*
C=CCN(CC=C)S(=O)(=O)c1ccc(NC(=S)NC(=O)c2ccco2)cc1,6.7,-17.1,-0.5,9.8,7.3,55.3*
CC(C)Cn1c(N)c(C(=O)COC(=O)C2Cc3ccccc3CN2S(C)(=O)=O)c(=O)n(C)c1=O (stereo unspecified),17.9,-1.0,1.9,-2.9,4.8,50.2*
Cc1ccc(S(=O)(=O)NN2C(=O)/C(=C/c3ccc(F)cc3)SC2=S)cc1,-1.4,-24.1,84.9*,88.9*,-6.8,-0.2
Cc1ccnc(NC(c2ccccc2)c2ccc3cccnc3c2O)c1 (stereo unspecified),7.2,-8.4,28.2,2.4,22.6,153.7*
CC(C)(C)c1cc(C(=O)NN=Cc2ccc([N+](=O)[O-])s2)n[nH]1,/,/,100.6*,100.9*,/,/
C=CCN1C(=O)/C(=C/c2ccc(OC)cc2)SC1=Nc1nccs1,/,/,5.9,3.3,/,/
C=CCC[C@@H](Cc1ccc(F)cc1)C(=O)OC[C@@H]1CCCN1C(=O)[C@H](CC=C)CC(=O)N[C@H](CO)Cc1ccccc1,2.0,-23.5,/,/,25.8,45.4*
Cc1ccc(-c2cc[n+](Cc3ccccc3)cc2)cc1,9.1,-20.5,2.2,1.5,-3.0,1.1
O=C(Nc1cc(Cl)cc(Cl)c1)Nc1cnccn1,4.8,-23.7,99.6*,100.1*,10.8,-0.6
Oc1ccc(CCNc2ncnc3ccc(Cl)cc23)cc1,36.2*,8.4,/,/,1.2,-1.4
CC1(C)OC2C(CO)OC(n3ccc(=O)[nH]c3=O)C2O1 (stereo unspecified),/,/,3.9,-2.2,/,/
CC(C)OC(=O)c1cc2c(=O)[nH]c(C(Cl)(Cl)Cl)nc2o1,1.3,0.8,91.9*,86.7*,1.9,1.1
CC(=NNC(=O)c1ccncc1)C12CC3CC(CC(C3)C1)C2,/,/,0.2,6.0,/,/
O=[N+]([O-])c1ccc(NC(=S)NCc2ccc(F)cc2)cc1,6.4,-28.4,/,/,2.8,109.3*
CCCCCCn1c(=O)c(C(=O)NN=Cc2cccc(F)c2)c(O)c2ccccc21,/,/,59.7,100.0*,/,/
C#CCOCCOCCOCCNc1nc(N2CCN(C(=O)CCCCCCCCCCNC(=O)[C@H](CCCCN)n3cc(C[C@@H](C)CC)nn3)CC2)nc(N2CCN(C(=O)CCCCCCCCCCNC(=O)[C@H](CCCN=C(N)N)n3cc(C[C@@H](C)CC)nn3)CC2)n1,/,6.6,/,/,/,25.6*
COc1ccc(C(C)=NNC(=O)c2cc(-c3cccnc3)nc3ccccc23)cc1,/,/,-2.6,-2.6,/,/
CCCc1ccc(C(C)NC(=S)NC2CCCCC2)cc1 (stereo unspecified),13.6,-3.1,-13.1,-26.2,1.6,159.4*
CCCCCCCCCCCCCCCC[n+]1cccc(C(=O)N(CC)CC)c1,11.1,-12.4,100.0*,99.9*,22.1,?
C#CCOCCOCCOCCNc1nc(N2CCN(C(=O)Cn3cc(CCCCN)nn3)CC2)nc(N2CCN(C(=O)C(C)n3cc(CCC(=O)O)nn3)CC2)n1 (stereo unspecified),/,/,8.5,-3.9,/,/
Oc1ccc(N=Nc2ccc(Br)cc2)c(O)c1,-5.6,-59.2,/,/,-8.1,1.2
COC(=O)C1=C(c2ccc(C(C)=O)cc2)CC2CCC1N2C(=O)NC1CCCCC1 (stereo unspecified),/,/,-0.3,1.2,/,/
SMILES,PrPC surface inh,PrP UTR inh,Sa RN4220 lethal,Sa ugtP lethal,CCHF vOTU inh,PfHsp40 yeast
NS(=O)(=O)c1ccc(Nc2c([N+](=O)[O-])cncc2[N+](=O)[O-])cc1,-25.0,-3.5,96.4*,89.8*,-6.4,-0.7
COC(=O)c1nn(-c2cccc(C)c2)c2nnc(Cc3ccccc3)c(=O)n12,0.7,-8.6,9.0,21.4,-0.9,0.3
COc1ccc(C(=O)OCC(=O)NCCCc2ccccc2)cc1[N+](=O)[O-],-3.9,-11.2,6.8,1.6,9.3,0.1
O=C(Nc1ccc(N2CCOCC2)c(Cl)c1)c1ccc([N+](=O)[O-])o1,-2.8,-27.4,64.9,96.4*,-4.8,7.5
Cc1ccc(C=c2sc3n(c2=O)CN(c2cccc(Br)c2)CN=3)o1,/,/,0.1,-3.5,/,/
O=NN(CCc1ccncc1)c1ccc(OCc2ccccc2)cc1,14.6,-27.5,18.8,6.7,6.5,387.7*
Cc1cc(C)n(CC(=O)NC2C(=O)N3C(C(=O)O)=C(CSc4nnc(C)s4)CSC23)n1 (stereo unspecified),-16.1,-25.2,100.3*,99.6*,10.2,-0.6
Cn1cccc1-c1cc(C(=O)NN=Cc2ccccc2Cl)[nH]n1,/,/,13.6,-7.8,/,/
O=C1c2ccccc2CN1CCNC(=S)NC1CCCCC1,5.2,68.0*,15.1,6.4,-11.6,-0.5
CCOC(=O)C1CCN(C2CC(=O)N(c3cccc(Cl)c3)C2=O)CC1 (stereo unspecified),3.7,-17.5,3.2,-1.3,3.9,176.4*
COc1cc(NS(=O)(=O)c2ccc(NC=CC(=O)c3ccc(OC)c(OC)c3)cc2)nc(OC)n1,/,/,1.3,-7.5,/,/
CCCCNC(=O)CSc1nc(COc2ccccc2)nc2ccccc12,17.0,-9.6,1.9,-4.1,-1.5,-0.8
CC(C)Cn1c(N)c(C(=O)COC(=O)C2CCCCC2)c(=O)n(C)c1=O,3.9,-15.0,2.9,2.3,-0.3,2.3
C[C@]12C(=O)N(c3ccc(F)cc3)C(=O)N1[C@H]1c3ccccc3OC[C@@H]1[C@H]2c1ccccc1,8.3,-6.1,-23.6,-11.8,-2.4,93.8*
N#CC(c1cccc(Cl)c1)c1ccc2c(C(F)(F)F)cc(C(F)(F)F)nc2n1 (stereo unspecified),-2.5,-0.4,96.6*,96.8*,-2.6,-0.1
OCCN(CCO)c1cc2c3ccccc3ccc2c2ccccc12,0.3,-21.1,-12.2,-13.9,-37.0,528.5*
ClCc1nc2ccccc2n1Cc1ccccc1,9.1,-10.9,21.5,-1.1,-2.0,-0.1
CCOC(=O)C(=NNc1ccccc1[N+](=O)[O-])c1csc(Nc2ccccc2)n1,/,/,-2.9,18.4,/,/
COC(=O)C1=C(c2cc3ccccc3s2)CC2CCC1N2C(=O)NCCNC(C)=O (stereo unspecified),/,/,2.2,0.7,/,/
CCCCC(CNC)NCC(NCCCCC1CCCCC1)C(C)C (stereo unspecified),/,/,0.7,3.5,/,/
CC(C)(C)CN1C(=O)C(=O)NCC1Cc1ccc(O)cc1 (stereo unspecified),/,/,96.7*!,98.1*!,/,/
Nc1cc(Cl)c2nonc2c1[N+](=O)[O-],56.2*,-22.0,49.5,47.2,27.6,-0.3
Cc1cccc(C(=O)NN=Cc2ccc[nH]2)c1,/,/,5.3,1.7,/,/

# Assay outcomes (PubChem)
